Source: PubChem BioAssay (National Center for Advancing Translational Sciences (NCATS))
Giardia FBPA inh = inhibitors of Giardia lamblia fructose-1,6-bisphosphate aldolase; A8B2U2; purified Giardia FBPA; Potency, µM (doses to about 59.6 µM), most hits filed as inhibitors; 290,000 compounds, 0.71% hits; AID 2451; also: nearly all actives have a fitted effect of over 55% in size
Target sequence (A8B2U2 whole entry, looked up): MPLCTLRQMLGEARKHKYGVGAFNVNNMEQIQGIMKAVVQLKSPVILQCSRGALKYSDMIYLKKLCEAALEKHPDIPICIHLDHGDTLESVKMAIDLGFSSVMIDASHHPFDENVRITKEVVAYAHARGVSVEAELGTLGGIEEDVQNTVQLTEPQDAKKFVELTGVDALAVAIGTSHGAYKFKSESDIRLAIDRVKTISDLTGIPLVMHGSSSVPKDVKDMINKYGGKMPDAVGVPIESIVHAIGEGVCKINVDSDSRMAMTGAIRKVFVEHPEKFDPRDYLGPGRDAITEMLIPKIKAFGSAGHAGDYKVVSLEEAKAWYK
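40 nM FBPA preincubated 10 min at RT with compound (up to 57.5 uM final), then substrate plus GAPDH/TPI/NAD/arsenate coupling and diaphorase/resazurin added. Fluorescence read after 20 min at RT, 525/598 nm.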
HCMV inh = blocks human cytomegalovirus replication | HFF cells, HCMV-luciferase reporter, 72 h; stronger effect = lower value | activity change, negative = inhibition, % at 57.5 µM | 410,000 compounds, 4.5% hits; in the data active = activity change below about -60%; inconclusive = no clear call, values can overlap the other calls; inactive = above about -39%
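Luciferase read-out from HCMV-luciferase-infected HFFs (MOI 1 PFU/cell) 72 h post infection at 37C; compounds added after 16 h cell attachment; activity normalized between buffer-only basal and Salinomycin (10uM) inhibitor controls.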
FMDV antiviral = antivirals against foot and mouth disease virus | FMDV antiviral cell-based qHTS | Potency, µM (series often up to 57.9 µM), most hits filed as inhibitors | 410,000 compounds, 1.2% hits | AID 1159524; calls by dose curve; tested in HEK293T cells; also: read-out not given here; nearly all actives have a fitted effect of over 45% in size
Sm TGR inh = blocks Schistosoma mansoni thioredoxin glutathione reductase. Q962Y6. purified TGR, DTNB reduction, TNB absorbance 405 nm. Potency, µM (doses to about 114 µM), hits mostly inhibitors. 360,000 compounds, 3% hits; also: nearly all actives have a fitted effect of over 60% in size
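Kinetic colorimetric format: TGR-catalysed, NADPH-driven DTNB reduction monitored via TNB absorbance. Enzyme dispensed at 20 nM; compound exposure 15 min at room temperature before reaction start.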
RE007 growth inh = less growth of the S. pombe RE007 Vpr strain. S. pombe RE007 Vpr strain, BacTiter-Glo ATP luminescence, 24 h. Potency, µM (titrated, usually from 92.2 µM), hits mostly inhibitors. 360,000 compounds, 0.21% hits; active = well fitted falling curve with a large enough effect; inconclusive = small, poorly fitted or top-dose-only effect; inactive = no such curve, though single readings can be large or run the other way; also: nearly all actives have a fitted effect of over 50% in size
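Fission yeast strain RE007, carrying one chromosomally integrated HIV-1 vpr copy, was seeded at OD 0.01 in PMG+AL medium with 23 nL pinned compound. After 24 h at 30 °C and 99% humidity, viability was read by BacTiter-Glo luminescence.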
Tb PYK inh = T. brucei pyruvate kinase inhibition | Q57TT1 | 410,000 compounds, 0.12% hits | TbPYK enzyme, Kinase-Glo Plus ATP luminescence, 45 min | Potency, µM (highest dose often 76.8 µM), hits mostly inhibitors; also: nearly all actives have a fitted effect of over 50% in size
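Enzyme and substrate buffer are dispensed first and compound is pin-transferred. ADP at 130 uM final then starts the reaction, which runs 45 min at room temperature. Detection reagent is added for 10 min before luminescence is imaged.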
Hits are given with their value; – = inactive; ? = inconclusive; · = no result given; + = active, no number; ! = not active in a repeat; [ ] = remark or other dose. Shown are actives, neighbours in structure and some others; about 7.7% of the full set was active somewhere. Unless noted, calls follow the shape of the dose curve; as a rule, active = well fitted curve in the direction sought with a large enough effect; inconclusive = small, poorly fitted or top-dose-only effect, or another doubt; inactive = no such curve, though single readings can be large; an effect the other way counts as inactive or inconclusive.

SMILES	Giardia FBPA inh	HCMV inh	FMDV antiviral	Sm TGR inh	RE007 growth inh	Tb PYK inh
O=C(CCl)NCc1cc(-c2ccc(Cl)cc2)no1	–	-112.8	?	31.6µM	–	–
Cc1ccc(N/N=C(\Cc2nc3ccccc3[nH]2)c2ccccc2)cc1	–	·	–	39.8µM	–	–
Cn1c(N)c(C#N)c2c(c1=S)CSC(C)(C)C2	?	–	–	12.6µM	–	–
CCN(C(=O)c1sc2nc3n(c(=O)c2c1C)CCCC3)c1ccccc1F	·	–	–	?	·	–
O=C(c1cccnc1)C1CCCN(Cc2ccc3c(c2)CN(C(=O)c2ccc4[nH]ccc4c2)CCO3)C1 (centres undefined)	·	·	–	·	·	·
O=C(CCCn1c(=O)c2cccn2c2ccccc21)Nc1cccc(Cl)c1	·	-70	–	–	·	–
Cc1cc(=O)oc2cc(OC3C=CC(C#CC(C)(C)C)OC3CO)ccc12 (centres undefined)	–[12.9 µM]	·	·	·	·	·
Clc1nc(-c2ccccn2)nc2scc(-c3ccccc3)c12	–	-66	?	–	?	–
Cc1ccc(NC(=O)COC(=O)C2CCN(c3ccc(C(F)(F)F)cn3)CC2)cc1	·	-73	–	–	–	–
CCOc1ccc(CCNC(=O)c2cccc(-n3c(C)nc4cccnc43)c2)cc1	·	?	–	–	·	–[15.4 µM]
CC(=O)N1CN(Cc2ccccn2)Cc2c1sc1c2CCCC1	–	–	–	40µM	–	–
COc1ccc(/C=N/Nc2cc(C)nc3ccc(Br)cc23)cc1	–	-98.1	–	–	–	–
c1ccc(C2CC3CC(c4ccco4)N2O3)cc1 (centres undefined)	–	–	–	35.5µM	–	–
C=CCOc1cccc(C(=O)/C=C2/C(=O)Nc3ccccc32)c1	–	–	28µM	–	–	–
COC1=C(OC)C(=O)c2ccccc2C1=O	–	·	·	·	·	·
CC(=O)N1CCn2c3c(c(=O)c4cc(C)ccc42)CCC31 (centres undefined)	?	–	–	20µM	–	–
CN(C)CCCNC(=O)/C(=C\c1ccc(-c2cccc([N+](=O)[O-])c2)o1)NC(=O)c1ccccc1	–	-66.1	–	·	–	–
[N-]=C=C1C(=S)NC(=O)[C@H]([n+]2ccccc2)[C@H]1c1ccc(Cl)cc1	–	–	–	–	–	?
COc1ccc(-c2coc3ccc(OC4OC(COC(C)=O)C(OC(C)=O)C(OC(C)=O)C4OC(C)=O)c(OC(C)=O)c3c2=O)cc1 (centres undefined)	–	·	·	·	·	·
Cc1ccc(C)c(OCC(O)CN2CCC(Cc3ccccc3)CC2)c1 (centres undefined)	–	-111	?	–	–	–
CC(CNC(=O)Cn1ccc2cc(S(=O)(=O)N3CCCCCC3)ccc21)c1ccccc1 (centres undefined)	·	–	–	–	·	–
O=C1NC(=O)C2(CCCc3ccc(N(CCO)CCO)cc32)N1 (centres undefined)	·	–	·	·	·	·
Cc1ccc(C(=O)O/N=C(\N)c2ccccn2)cc1	–	-69.2	3.16µM	–	?	?
CCc1ccc(NS(=O)(=O)c2c(C)nc3sc(CC)nn3c2=O)cc1	–	–	?	–	–	–
CCOc1ccc(C(=O)O/N=C(\N)c2ccccn2)cc1	–	-90.8	10µM	–	?	12.6µM
SMILES	Giardia FBPA inh	HCMV inh	FMDV antiviral	Sm TGR inh	RE007 growth inh	Tb PYK inh
CCn1cc(S(=O)(=O)c2cccc(Cl)c2)c(=O)c2cc(F)c(N3CCN(c4ccccc4)CC3)cc21	·	?	–	–	·	–
COC(=O)/C=C1\C(=O)N(c2nc3ccc(OC)cc3s2)C(=S)N1c1ccc(F)cc1	–	·	·	–	·	·
Cc1ccc(C(=O)Nc2c(C(=O)Nc3ccc(C)c(C)c3)sc3nc(C)cc(C)c23)cc1	·	-106.9	–	–	·	–
CN(/N=C/c1ccc(Br)o1)C1=NS(=O)(=O)c2ccccc21	–	–	–	44.7µM	–	–
Cc1nnc(NC(=O)CS(=O)(=O)Cc2ccccc2)s1	–	–	–	–	–	–
C=CCOC(=O)N[C@@H](Cc1ccccc1)/C(C(=O)OC)=C(\C)NCc1ccccc1	–	·	·	·	·	·
O=C(Nc1nccs1)c1cc2c(s1)CCCCC2	–	-64.4	8.91µM	–	31.6µM	–
CC(=O)c1ccccc1NC(C(=O)NCc1ccccc1)C(C)C (centres undefined)	·	–	·	·	·	·
CCCCCOc1ccc(NC(=O)C(=O)NCCCn2ccnc2)cc1	–	–	–	–	–	–
Cc1ccc(-n2ncc(C(=O)NCCCN3CCCCC3)c2C2CCN(C(=O)OC(C)(C)C)CC2)cc1	·	+	–	–	·	–[15.4 µM]
O=C(C1=C[C@@H](c2ccc(C(F)(F)F)cc2)C[C@@H](OCc2ccc(CO)cc2)O1)N1CCN(Cc2ccccc2)CC1	–	–	–	35µM	–	–
COc1ccc(CCNCC(O)Cn2c3ccccc3c3ccccc32)cc1OC (centres undefined)	–	-63.6	–	–	–	–
N#CC1=C(N)C(C#N)(C#N)C(c2cccnc2)C2CCCC=C12 (centres undefined)	4.46µM	·	·	–	·	·
COc1ccc(C(=O)Oc2cccc3cccnc23)cc1[N+](=O)[O-]	–	–	–	–	63µM	–
O=C(Nc1cccc(NC(=O)c2ccco2)c1)c1cccc(Br)c1	–	-90	–	–	–	–
Cc1ccc(C(CCNC(C)c2cccs2)c2ccco2)cc1 (centres undefined)	–	-61	–	–	–	–
CC1=C([N+](=O)[O-])C(c2cccc(Br)c2)C2=C(N1)c1ccccc1C2=O (centres undefined)	–	-90	?	?	–	–
CCOC(=O)Cc1csc(NC(=O)CCS(=O)(=O)Cc2ccccc2)n1	–	–	–	20µM	–	–
O=c1c2cc(F)ccc2sn1-c1ccccc1Cl	·	–	?	·	?	11µM
COc1c(C)cc(C(=O)C2CCCN(C(=O)CCc3scnc3C)C2)cc1C (centres undefined)	–	-62.1	–	–	–	–
CN(C)S(=O)(=O)c1cccc(NC(=O)c2ccc(Sc3nncn3C)c([N+](=O)[O-])c2)c1	–	–	–	–	–	–
COc1ccc(N(C)S(=O)(=O)c2cccc(C(=O)N3CCN(c4ccccc4)CC3)c2)cc1	·	–	?	–	–	–
COc1cc(C2Nc3cccc4cccc(c34)N2)cc(OC)c1OC(C)=O	?	–	–	8.91µM	–	–
COc1ccc(-c2cc(NC=O)c3ncc(-c4cccc(C(=O)NCCN(C)C)c4)n3c2)cc1	·	-66	–	·	–[18.4 µM]	–
COC(=O)[C@H](C)NC(=O)C/C=C\[C@@H](C)[C@@H](CO)OC	–[12.9 µM]	·	·	·	·	·
CC(=O)N1CCC[C@@]2(CCN(Cc3cc(C(F)(F)F)cc(C(F)(F)F)c3)C2)C1	–	·	–	·	·	–
